From PubChem BioAssay (NCATS)
Results filed as inconclusive are left out. The source made the active and inactive calls. Unless noted, calls come from the whole dose curve; as a rule, active = well fitted curve in the direction sought with a large enough effect; inconclusive = small, poorly fitted or top-dose-only effect, or another doubt; inactive = no such curve, though single readings can be large; an effect the other way counts as inactive or inconclusive.

What was measured:
[1] = Quantitative High-Throughput drug screen in 47 multiple myeloma cell lines against the NCATS MIPE library collection: L363_DSMZ cell viability assay (AID 1918984); note: nearly all actives have a fitted effect of over 40% in size; note: potency is the fitted concentration of half-maximal effect
Procedure, shortened: (§1)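 MIPE 4.0 approved/investigational drugs; 500 cells/well; 48 h 37 °C humidified 5% CO2; CTG luminescence readout; DMSO = 100%, media = 0% viability.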

[2] = Quantitative High-Throughput drug screen in 47 multiple myeloma cell lines against the NCATS MIPE library collection: KMS34_JCRB cell viability assay (AID 1918985); note: nearly all actives have a fitted effect of over 40% in size; note: potency is the fitted concentration of half-maximal effect
Procedure, shortened: as §1

[3] = Quantitative High-Throughput drug screen in 47 multiple myeloma cell lines against the NCATS MIPE library collection: OPM1_PLB cell viability assay (AID 1918989); note: nearly all actives have a fitted effect of over 40% in size; note: potency is the fitted concentration of half-maximal effect
Procedure, shortened: as §1

[4] = Quantitative High-Throughput drug screen in 47 multiple myeloma cell lines against the NCATS MIPE library collection: SKMM1_PLB cell viability assay (AID 1919863); conditions: SKMM1 myeloma viability, CellTiter-Glo ATP, 48 h; viability: stronger effect = lower value; note: nearly all actives have a fitted effect of over 35% in size; note: potency is the fitted concentration of half-maximal effect
Procedure, shortened: as §1

[5] = Quantitative High-Throughput drug screen in 47 multiple myeloma cell lines against the NCATS MIPE library collection: XG6_PLB cell viability assay (AID 1919865); note: nearly all actives have a fitted effect of over 40% in size; note: potency is the fitted concentration of half-maximal effect
Procedure, shortened: as §1

[6] = Quantitative High-Throughput drug screen in 47 multiple myeloma cell lines against the NCATS MIPE library collection: PE2_PLB cell viability assay (AID 1919869); note: nearly all actives have a fitted effect of over 35% in size; note: potency is the fitted concentration of half-maximal effect
Procedure, shortened: as §1

[7] = Quantitative High-Throughput drug screen in 47 multiple myeloma cell lines against the NCATS MIPE library collection: PCM6_Riken cell viability assay (AID 1919870); note: nearly all actives have a fitted effect of over 30% in size; note: potency is the fitted concentration of half-maximal effect
Procedure, shortened: as §1

[8] = Quantitative High-Throughput drug screen in 47 multiple myeloma cell lines against the NCATS MIPE library collection: OPM2_DSMZ cell viability assay (AID 1919872); note: nearly all actives have a fitted effect of over 30% in size; note: potency is the fitted concentration of half-maximal effect
Procedure, shortened: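 We plated 500 myeloma cells per well, pinned in MIPE 4.0 compounds, and incubated for 48 hours at 37C. ATP was then quantified with CellTiter-Glo, with DMSO and media-only wells defining 100% and 0%.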

[9] = Quantitative High-Throughput drug screen in 47 multiple myeloma cell lines against the NCATS MIPE library collection: KMS11_JCRBsus cell viability assay (AID 1919873); note: nearly all actives have a fitted effect of over 50% in size; note: potency is the fitted concentration of half-maximal effect
Procedure, shortened: as §1

[10] = Quantitative High-Throughput drug screen in 47 multiple myeloma cell lines against the NCATS MIPE library collection: KMS28BM_JCRB cell viability assay (AID 1919874); note: nearly all actives have a fitted effect of over 35% in size; note: potency is the fitted concentration of half-maximal effect
Procedure, shortened: as §1

[11] = qHTS drug screen for cell cycle checkpoint inhibitors in PARPi-resistant BRCA-mutant ovarian cancer cell lines. (AID 1963452; calls by dose curve; note: potency is the fitted concentration of half-maximal effect); conditions: PEO1/OlaR viability, CellTiter-Glo luminescence, 96 h; for Z-AUC: stronger effect = lower value
Procedure, shortened: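 PEO1, PEO4 and PEO1/OlaR ovarian cancer cells, 600 per well, exposed 96 h at 37C to a dilution series. Viability read by CellTiter-Glo luminescence, normalized to DMSO and empty wells; activity summarized as Z-AUC.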

[12] = qHTS for identification of novel therapeutic agents for treatment of microphthalmiaassociated transcription factor (MiT) renal cell carcinoma (RCC) (AID 1963991; calls by dose curve; note: potency is the fitted concentration of half-maximal effect;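 for z-score: curves scaled with 100% = DMSO viability and 0% = empty wells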); conditions: CellTiter-Glo, 48 h; for z-score: stronger effect = lower value; for Potency: active = Z-AUC below -0.8 in all three lines
Procedure, shortened: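 UOK109/UOK124/UOK145 (TFE3 fusions, three partners); 500 cells/well; MIPE v4.0, 1912 cpds, 11 conc.; 48 h, 37 C; CellTiter-Glo, 15 min RT; lum. Norm.: DMSO 100%, empty 0%.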

[13] = Quantitative High-Throughput drug screen in 47 multiple myeloma cell lines against the NCATS MIPE library collection: OCIMY7_PLB cell viability assay (AID 1918987); note: nearly all actives have a fitted effect of over 65% in size; note: potency is the fitted concentration of half-maximal effect
Procedure, shortened: as §1

[14] = Quantitative High-Throughput drug screen in 47 multiple myeloma cell lines against the NCATS MIPE library collection: OCIMY5_PLB cell viability assay (AID 1918988); note: nearly all actives have a fitted effect of over 65% in size; note: potency is the fitted concentration of half-maximal effect
Procedure, shortened: as §1

[15] = Quantitative High-Throughput drug screen in 47 multiple myeloma cell lines against the NCATS MIPE library collection: U266_ATCC cell viability assay (AID 1919864); note: nearly all actives have a fitted effect of over 35% in size; note: potency is the fitted concentration of half-maximal effect
Procedure, shortened: as §1

[16] = Quantitative High-Throughput drug screen in 47 multiple myeloma cell lines against the NCATS MIPE library collection: XG1_PLB cell viability assay (AID 1919866); note: nearly all actives have a fitted effect of over 35% in size; note: potency is the fitted concentration of half-maximal effect
Procedure, shortened: as §1

[17] = Quantitative High-Throughput drug screen in 47 multiple myeloma cell lines against the NCATS MIPE library collection: RPMI8226_ATCC cell viability assay (AID 1919871); note: nearly all actives have a fitted effect of over 30% in size; note: potency is the fitted concentration of half-maximal effect
Procedure, shortened: as §1

[18] = Quantitative High-Throughput drug screen in 47 multiple myeloma cell lines against the NCATS MIPE library collection: VP6_DJ cell viability assay (AID 1919867); note: nearly all actives have a fitted effect of over 40% in size; note: potency is the fitted concentration of half-maximal effect
Procedure, shortened: as §1

[19] = qHTS profiling for inhibitors of Plasmodium falciparum proliferation (AID 504749);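 note: 0% = DMSO vehicle and full inhibition = artemisinin control; nearly all actives have a fitted effect of over 60% in size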; conditions: P. falciparum in erythrocytes, SYBR Green DNA, 72 h, at 28.7 µM (top of the series)
Procedure, shortened: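 Parasite proliferation within erythrocytes, 72 h exposure. Endpoint: SYBR Green I fluorescence after overnight lysis at room temperature. Controls: 0.29 uM artemisinin, DMSO.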

[20] = Quantitative High-Throughput drug screen in 47 multiple myeloma cell lines against the NCATS MIPE library collection: UTMC2_PLB cell viability assay (AID 1919868); conditions: CellTiter-Glo ATP luminescence, 48 h; viability (% of DMSO control): at 45.8 µM (top of the series) unless noted; note: potency is the fitted concentration of half-maximal effect; nearly all actives have a fitted effect of over 55% in size
Procedure, shortened: as §1

[21] = measured here: PEO1 parental Z-AUC
[22] = TFE3-RCC UOK109 viability, measured here: UOK109 Z-AUC
[23] = TFE3-RCC viability, measured here: UOK124 Z-AUC
[24] = TFE3-RCC viability, measured here: UOK145 Z-AUC

CC(C)(O)CCc1ccc(OCc2cc(-c3cccc(OC(F)F)c3)c3ncccc3c2)cc1
Potency [1]: inactive
Potency [2]: inactive
Potency [3]: inactive
viability [4]: 123% (inactive)
Potency [5]: 20.9 µM (active)
Potency [6]: inactive
Potency [7]: inactive
Potency [8]: inactive
Potency [9]: inactive
Potency [10]: inactive
Z-AUC [11]: -0.38 (inactive)
Z-AUC [11, 21]: 0.116
Z-AUC ([11]; measured here: PEO4 Z-AUC): 0.147
z-score [12, 22]: 0.14
z-score [12, 23]: 0.328
z-score [12, 24]: 0.0594

COc1cc2c(Nc3ccc(NC(=O)c4ccccc4)cc3)ncnc2cc1OCCCN1CCOCC1
Potency [1]: inactive
Potency [13]: 2.64 µM (active)
Potency [14]: 18.7 µM (active)
Potency [3]: 20.9 µM (active)
Potency [15]: 23.5 µM (active)
Potency [16]: 20.9 µM (active)
Potency [6]: 20.9 µM (active)
Potency [7]: 16.6 µM (active)
Potency [17]: 23.5 µM (active)
Potency [9]: 10.5 µM (active)
Z-AUC [11]: 0.665 (inactive)
Z-AUC [11, 21]: 0.378
Z-AUC ([11]; measured here: PEO4 Z-AUC): -0.00174

O=C(O)CCCc1c[nH]c2ccccc12
Potency [1]: inactive
Potency [2]: inactive
Potency [3]: inactive
viability [4]: 113% (inactive)
Potency [16]: inactive
Potency [18]: 26.4 µM (active)
Potency [6]: inactive
Potency [10]: inactive
z-score [12, 22]: 0.907
z-score [12, 23]: 0.701
z-score [12, 24]: 0.654

Cc1cccc(C=NNc2cc(N3CCOCC3)nc(OCCc3ccccn3)n2)c1
Potency [1]: 0.235 µM (active)
Potency [14]: 23.5 µM (active)
Potency [3]: 4.18 µM (active)
Potency [4]: 16.6 µM (active)
Potency [5]: 16.6 µM (active)
Potency [16]: 23.5 µM (active)
Potency [6]: 18.7 µM (active)
Potency [17]: 18.7 µM (active)
Potency [8]: 6.62 µM (active)
Potency [9]: 2.64 µM (active)
Potency ([12]; TFE3-RCC UOK109 viability): 0.118 µM (active)
z-score [12, 22]: -0.897
z-score [12, 23]: -1.42
z-score [12, 24]: -0.962

CC1(C)O[C@@H]2C[C@@H]3[C@H]4C[C@@H](F)C5=CC(=O)C=C[C@]5(C)[C@@]4(F)[C@@H](O)C[C@]3(C)[C@]2(C(=O)CO)O1
Potency [1]: 0.0372 µM (active)
Potency [2]: inactive
Potency [14]: 0.0166 µM (active)
Potency [3]: 0.0187 µM (active)
Potency [16]: inactive
Potency [18]: inactive
Potency [6]: 1.18 µM (active)
Potency [17]: 0.0083 µM (active)
Potency [8]: inactive
Potency [9]: 0.0042 µM (active)
activity, negative = inhibition ([19]; parasite line A): 4.83% (inactive)
activity, negative = inhibition ([19]; parasite line B): 2.94% (inactive)

Cc1coc2c1C(=O)C(=O)c1c-2ccc2c1CCCC2(C)C
Potency [1]: 0.0418 µM (active)
Potency [14]: 14.8 µM (active)
Potency [3]: 20.9 µM (active)
Potency [4]: 18.7 µM (active)
Potency [15]: inactive
Potency [18]: 20.9 µM (active)
Potency [17]: 2.09 µM (active)
Potency [8]: 16.6 µM (active)
Potency [10]: inactive
Z-AUC [11]: 1.2 (inactive)
Z-AUC [11, 21]: 0.989
Z-AUC ([11]; measured here: PEO4 Z-AUC): 0.949

Cn1c(CNc2ccc(C(=N)N)cc2)nc2cc(C(=O)N(CCC(=O)O)c3ccccn3)ccc21
Potency [1]: inactive
Potency [13]: inactive
Potency [14]: inactive
Potency [3]: inactive
viability [4]: 127% (inactive)
Potency [15]: inactive
Potency [5]: inactive
Potency [16]: inactive
Potency [7]: inactive
Potency [17]: inactive
Potency [8]: inactive
Potency [9]: inactive
Potency [10]: inactive
Z-AUC [11]: 3.54 (inactive)
Z-AUC [11, 21]: 3.55
Z-AUC ([11]; measured here: PEO4 Z-AUC): 3.92
z-score [12, 22]: 1.13
z-score [12, 23]: 1.05
z-score [12, 24]: 1.25

CC(C)Nc1cc(C(F)(F)F)cc2nc(NC(=O)c3cccnc3)nn12
Potency [1]: inactive
Potency [2]: inactive
Potency [14]: 8.33 µM (active)
Potency [15]: 7.43 µM (active)
Potency [16]: inactive
Potency [6]: inactive
Potency [7]: inactive
Potency [17]: inactive
Potency [9]: inactive
Potency [10]: inactive
Z-AUC [11]: 0.923 (inactive)
Z-AUC [11, 21]: 0.905
Z-AUC ([11]; measured here: PEO4 Z-AUC): 1.12

O=C(c1cncc(Br)c1)N1CCC(N2CCCC2)CC1
Potency [1]: inactive
Potency [13]: inactive
Potency [5]: inactive
Potency [16]: inactive
Potency [6]: inactive
Potency [7]: inactive
Potency [17]: inactive
Potency [9]: inactive
Potency [10]: inactive
Z-AUC [11]: -0.226 (inactive)
Z-AUC [11, 21]: -0.235
Z-AUC ([11]; measured here: PEO4 Z-AUC): 0.232
z-score [12, 22]: 0.796
z-score [12, 23]: 0.785
z-score [12, 24]: 0.752

C[C@]12CC[C@H](O)CC1=CCC1C2CC[C@]2(C)C(n3cnc4ccccc43)=CCC12 (stereo not given in full)
Potency [1]: inactive
Potency [14]: 18.7 µM (active)
Potency [3]: inactive
viability [4]: 80.8% (inactive)
Potency [15]: inactive
Potency [16]: inactive
Potency [6]: inactive
Potency [7]: inactive
Potency [9]: inactive
Potency [10]: inactive
Z-AUC [11]: 0.586 (inactive)
Z-AUC [11, 21]: 1.13
Z-AUC ([11]; measured here: PEO4 Z-AUC): 0.642
z-score [12, 22]: 0.298
z-score [12, 23]: 0.603
z-score [12, 24]: -0.0216

C=CCn1c(=O)c2cnc(Nc3ccc(N4CCN(C)CC4)cc3)nc2n1-c1cccc(C(C)(C)O)n1
Potency [1]: 0.0833 µM (active)
Potency [2]: 0.0148 µM (active)
Potency [14]: 0.332 µM (active)
Potency [3]: 0.59 µM (active)
Potency [4]: 0.469 µM (active)
Potency [16]: 0.166 µM (active)
Potency [18]: 0.372 µM (active)
Potency [20]: 0.148 µM (active)
Potency [6]: 0.235 µM (active)
Potency [7]: 0.469 µM (active)
Potency [17]: 2.35 µM (active)
Potency [8]: 1.18 µM (active)
Potency [9]: 0.264 µM (active)
Potency [10]: 0.418 µM (active)
Potency [11]: 0.138 µM (active)
Z-AUC [11, 21]: -1.63
Z-AUC ([11]; measured here: PEO4 Z-AUC): -1.42
Potency ([12]; TFE3-RCC UOK109 viability): 0.235 µM (active)
z-score [12, 22]: -1.89
z-score [12, 23]: -1.72
z-score [12, 24]: -2.1

C[C@@H]1CN(CC(=O)Nc2ccc3c(c2)Cc2cccc(-c4cc(=O)cc(N5CCOCC5)o4)c2S3)C[C@H](C)O1
Potency [1]: 14.8 µM (active)
Potency [13]: 1.32 µM (active)
Potency [14]: 20.9 µM (active)
Potency [3]: 16.6 µM (active)
Potency [5]: 9.35 µM (active)
Potency [16]: 5.9 µM (active)
Potency [20]: 6.62 µM (active)
Potency [6]: 13.2 µM (active)
Potency [7]: 9.35 µM (active)
Potency [9]: 16.6 µM (active)
Z-AUC [11]: 0.729 (inactive)
Z-AUC [11, 21]: 0.761
Z-AUC ([11]; measured here: PEO4 Z-AUC): 0.901
